High-throughput results as filed in PubChem.
Rows were chosen to be rich in hits. Some 2.2% of all compounds tested hit in one or more screens of this group.
HDAC3 inhib – inhibitors of human histone deacetylase 3. O15379. AID 2718. recombinant HDAC3, fluorogenic peptide/trypsin coupled, fluorescence. inhibition, % at 8.3 µM. actives 0.15% (n = 320,000); in the data active = inhibition above about 26%, passing the limit was not always enough
pCIP destab – compounds decreasing mouse p/CIP protein stability; decrease of EGFP signal, % at 10 µM; actives 0.01% (n = 290,000); F442A p/CIP-EGFP cells, EGFP fluorescence, 16 h; AID 1984;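 active = EGFP signal decrease of at least 30% at 10 µM or well 3 SD below plate mean, unless failing retest; inactive = the rest, including hits failing retest or dose response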
PvdQ acylase – P. aeruginosa PvdQ acylase inhibition | actives 0.063% (n = 340,000) | inhibition, % at 10 µM | purified PvdQ acylase, fluorescence plate reader; in the data active = inhibition above about 30%, passing the limit was not always enough;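 also: 0% = vehicle neutral wells and 100% = reference inhibitor wells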
PHOSPHO1 block – PHOSPHO1 (human) inhibition. Q8TCT1. recombinant PHOSPHO1, absorbance phosphatase assay. inhibition, % at 13.3 µM. actives 1.1% (n = 290,000). AID 1565; in the data active = inhibition above about 60%
SUMO Mot1 rescue – SUMOylation pathway inhibition by Mot1-301 growth rescue; S. cerevisiae Mot1-301 growth rescue, ATP luminescence, 38.5C; percent above DMSO median, 100 means doubled; growth rescue, % at 18.8 µM; actives 1% (n = 320,000); AID 2716;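 active = every valid replicate shows activation above 250% relative to neutral control wells; inactive = the rest, any valid replicate at or below 250%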;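 also: OY570 slx delta 5 strain wells were the positive control but not used for scaling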
GASC-1 inh – inhibitors of human GASC-1 (JMJD2C) demethylase. Q9H3R0. GST-JMJD2C(1-420) H3K9me3 demethylation, DELFIA europium. inhibition, % at 2.35 µM. actives 0.069% (n = 330,000). AID 2099;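 active = more than half of a compound's replicate wells show inhibition beyond 50%, single wells judged on their own value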;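 also: signal counts dimethyl H3K9 product captured on neutravidin plate; 0% = median of DMSO wells and 100% = 0.3 times that DMSO median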
Target sequence (Q9H3R0 1-420 limits assumed): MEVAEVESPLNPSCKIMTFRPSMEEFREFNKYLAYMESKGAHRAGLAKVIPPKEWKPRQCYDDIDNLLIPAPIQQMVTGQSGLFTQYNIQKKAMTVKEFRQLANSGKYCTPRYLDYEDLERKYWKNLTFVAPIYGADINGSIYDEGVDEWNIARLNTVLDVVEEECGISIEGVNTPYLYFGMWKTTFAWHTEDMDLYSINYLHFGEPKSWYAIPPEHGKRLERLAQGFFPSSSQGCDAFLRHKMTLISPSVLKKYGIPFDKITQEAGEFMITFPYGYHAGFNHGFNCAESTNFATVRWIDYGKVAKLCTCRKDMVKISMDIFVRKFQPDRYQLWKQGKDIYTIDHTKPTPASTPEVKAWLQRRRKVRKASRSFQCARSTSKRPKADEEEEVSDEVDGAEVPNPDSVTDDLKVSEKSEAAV
Mot1 SUMO dose – inhibits SUMO pathway, affecting Mot1-301 yeast growth; 2,300 tested, under 10 active; growth activity, percent, % at 42 µM; S. cerevisiae Mot1-301 galactose growth, ATP luminescence, 24 h; -100 = growth of slx-deleted rescue strain; shares compounds with SUMO Mot1 rescue; AID 493004;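 active = Signal drops as the depositor expects, and the fitted half-maximal dose is no more than ten times the top valid tested dose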;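 also: more negative values mean stronger growth rescue toward the control strain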
Numbers without * were called inactive.

How did CCOC(=O)C(=CNc1cccnc1Oc1ccc(C)c2c1CCC2)C(=O)OCC do in these assays?
HDAC3 inhib: -1.5; pCIP destab: -2.9; PvdQ acylase: -4.1; PHOSPHO1 block: 16.0; SUMO Mot1 rescue: 446.2; GASC-1 inh: -1.2

How did CCc1ccc(NC(=O)C2CCC(CNC(=O)[C@@H]3Cc4ccccc4CN3)CC2)cc1 (stereo partly drawn) do in these assays?
HDAC3 inhib: 1.1; pCIP destab: -1.6; PvdQ acylase: -1.5; PHOSPHO1 block: 17.1; SUMO Mot1 rescue: 4.6; GASC-1 inh: 0.2

How did C[C@H](CO)N1C[C@H](C)[C@@H](CN(C)C(=O)Nc2ccc(C(F)(F)F)cc2)Oc2c(NC(=O)NC3CCCCC3)cccc2C1=O do in these assays?
HDAC3 inhib: 16.7; PvdQ acylase: -6.0; SUMO Mot1 rescue: -9.2

How did COc1ccc2[nH]cc(C(=O)C(=O)N3CCCCC3)c2c1 do in these assays?
HDAC3 inhib: 2.0; pCIP destab: 0.5; PvdQ acylase: -2.3; PHOSPHO1 block: 39.0; SUMO Mot1 rescue: 695.1*; GASC-1 inh: inconclusive; Mot1 SUMO dose: 0.2

Results for CCC(C)[C@H](NC(=O)Nc1ccc(S(N)(=O)=O)cc1)C(=O)OC (stereo partly drawn) ?
pCIP destab: -1.6; PvdQ acylase: -8.8; PHOSPHO1 block: 21.9; SUMO Mot1 rescue: 742.7*; GASC-1 inh: 5.7; Mot1 SUMO dose: 0.0

How did Cc1ccc2nc(N/N=C/c3ccccc3F)nc(-c3ccccc3)c2c1 do in these assays?
pCIP destab: -15.1; PvdQ acylase: 18.5; PHOSPHO1 block: 13.9; SUMO Mot1 rescue: 473.2*; GASC-1 inh: 2.4; Mot1 SUMO dose: 0.3

What do the screens show for `COc1cc([N+](=O)[O-])ccc1NC(=O)CSc1nncn1-c1cccnc1`?
HDAC3 inhib: 6.9; pCIP destab: -6.4; PvdQ acylase: -7.7; PHOSPHO1 block: 27.9; SUMO Mot1 rescue: 7.4; GASC-1 inh: -2.6

Results for CCCCOc1ccc(C(O)C(CN2CCOCC2)c2ccccc2)cc1 (stereo not drawn) ?
pCIP destab: 4.6; PvdQ acylase: -13.4; PHOSPHO1 block: 6.2; SUMO Mot1 rescue: 786.7*; GASC-1 inh: -5.0; Mot1 SUMO dose: 0.4

Results for Oc1c(Br)cc(Cl)cc1C=Nc1ccccc1Br ?
HDAC3 inhib: 3.9; pCIP destab: -10.0; PvdQ acylase: 8.6; PHOSPHO1 block: 0.3; SUMO Mot1 rescue: 634.4*; GASC-1 inh: -5.7; Mot1 SUMO dose: 1.0

What do the screens show for `CCOC(=O)C1CCCN(C(=O)c2cc(-c3ccncc3)nc3ccccc23)C1` (stereo not drawn)?
HDAC3 inhib: -3.8; PvdQ acylase: -18.4; SUMO Mot1 rescue: 79.2; GASC-1 inh: 2.2

What do the screens show for `O=C(CN(Cc1ccccc1)C(=O)c1cccc([N+](=O)[O-])c1)Nc1c(Cl)cc(Cl)cc1Cl`?
HDAC3 inhib: -2.6; pCIP destab: -11.1; PvdQ acylase: -5.7; PHOSPHO1 block: -66.3; SUMO Mot1 rescue: 8.1; GASC-1 inh: -4.4

Results for CC(C)(C)CC(=O)Nc1cc(S(=O)(=O)N2CCOCC2)ccc1N1CCCC1 ?
HDAC3 inhib: 0.3; pCIP destab: 4.8; PvdQ acylase: -7.3; PHOSPHO1 block: -8.5; SUMO Mot1 rescue: 508.4*; GASC-1 inh: 16.3; Mot1 SUMO dose: 0.4

Results for CCOc1ccc(CN2CCNC(=O)C2CC(=O)NCCN2CCOC2=O)cc1 (stereo not drawn) ?
HDAC3 inhib: 0.3; pCIP destab: -3.6; PvdQ acylase: 0.0; PHOSPHO1 block: -19.7; SUMO Mot1 rescue: -11.7; GASC-1 inh: 3.2

What do the screens show for `O=C(Nc1ccccn1)c1ccc(CN(c2ccccc2)S(=O)(=O)c2ccccc2)cc1`?
HDAC3 inhib: 3.8; pCIP destab: -9.5; PvdQ acylase: 5.5; PHOSPHO1 block: 13.2; SUMO Mot1 rescue: 504.8*; GASC-1 inh: 5.6; Mot1 SUMO dose: 0.3

What do the screens show for `COCCNC(=O)CSc1nc2scc(-c3ccccc3)c2c(=O)[nH]1`?
HDAC3 inhib: 5.4; pCIP destab: -6.2; PvdQ acylase: -5.9; PHOSPHO1 block: 18.8; SUMO Mot1 rescue: 1.3; GASC-1 inh: -16.1

Results for Nc1c(C(=O)N/N=C/c2ccc(Cl)cc2)cnn1-c1ccccc1 ?
HDAC3 inhib: 2.8; pCIP destab: -16.2; PvdQ acylase: -10.5; PHOSPHO1 block: 31.6; SUMO Mot1 rescue: -3.0; GASC-1 inh: -1.7
